Experimental data taken from PubChem BioAssay AID1578 (Sanford-Burnham Center for Chemical Genomics, 2009).
The campaign covered roughly 290,000 compounds. About 3,000 (1%) were called active. The list comes from a sample in which actives are over-represented; it also holds similar structures and randomly drawn compounds. Values without a mark were called inactive. No stated cut-off is given here; in the data, active means inhibition mostly above about 36% (no sharp cut-off); inactive means mostly below about 34%.

Experiment: inhibition of NOD1-driven NF-kB reporter – cell-based, luminescence, uHTS, primary screen (AID 1578);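 further: HEK-293T reporter cells stimulated with the NOD1 agonist gamma-tri-DAP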
Conditions: NOD1-driven NF-kB luciferase reporter cells, at 4 µM, stronger effect = higher value

Compound	inhibition
O=C(O)c1cccc(Oc2ccc([N+](=O)[O-])cc2)c1	-8.3%
Cc1nn(-c2ccccc2)c2c1C(c1ccc(O)c(O)c1)N1C(=N2)C(Nc2ccccc2)=Nc2ccccc21 (centres undefined)	-2.4%
CCC(=O)Nc1cc2nn(-c3ccc(C)cc3)nc2cc1C	58.2% (active)
COc1cc(/C=N/Nc2ccc(C(=O)O)cc2)ccc1O	-8.3%
COc1ccc(OC)c(-c2cc(C3CCN(c4cc(Cl)nc(N)n4)CC3)[nH]n2)c1	56.3% (active)
COc1ccccc1C1CCN(Cc2ccc(C)cc2)CC1	4.9%
CCN1/C(=C/c2ccc3ccccc3[n+]2CCCS(=O)(=O)[O-])C=Cc2cc(C)ccc21	-1.5%
Cc1cc(/C=N/n2c(COc3ccccc3C)nc3ccccc3c2=O)c(O)c([N+](=O)[O-])c1	15%
CCOC(=O)C1=C(N)Oc2cc(O)ccc2C1c1cccc([N+](=O)[O-])c1 (centres undefined)	41.2%
CCOC(=O)N1CCN(C(=O)CSc2ccc3nnc(-c4cccnc4)n3n2)CC1	-22.3%
COCCC(=O)NC1CCCc2c1cnn2-c1cccc(C)c1C (centres undefined)	-25.1%
CC(C)c1nc(NCCO)c(C#N)c2c1CCCC2	81% (active)
CC(C)=C(C#N)c1nc2ccccc2s1	-26.3%
CN1C(=O)C(C)(C)c2cc(S(=O)(=O)N(C)Cc3ccccc3)ccc21	-4.1%
O=C1c2ccccc2C(=O)C2OC12 (centres undefined)	70.9% (active)
COc1ccc(S(=O)(=O)NCc2ccccc2)cc1	9.2%
CC(=O)Nc1nnc(/C=C/c2cccc([N+](=O)[O-])c2)s1	46%
COc1ccc(CNC(=O)c2csc(Cc3ccc(Cl)cc3)n2)cc1	25.6%
CC1CCCCC1NC(=O)CCCn1c(=S)[nH]c2ccsc2c1=O (centres undefined)	-13.7%
O=C1c2ccccc2C2=Nc3ccccc3SC(c3ccc(Cl)cc3)C12 (centres undefined)	74.7% (active)
CC(C)(C)NCC(O)(c1ccc(Cl)cc1)c1ccc(Cl)cc1	-30.2%
COc1ccc(N2CC(C(=O)N3CCN(C)CC3)CC2=O)cc1 (centres undefined)	3.9%
N#C/C(=C\c1cccc([N+](=O)[O-])c1)C(=O)NCC1CCCO1 (centres undefined)	-21%
Cc1ccc(NC(=O)CCn2cccc2)cc1	3.6%

Compound	inhibition
CCS(=O)(=O)N1CCN(c2ncnc3sc(C)c(C)c23)CC1	-20%
Fc1cccc(Cl)c1CNC(c1ccccc1)c1ccccc1	9.2%
Cc1noc(-c2ccccc2)c1NC(=O)Nc1ccccc1	2%
Cc1nc(Nc2nc(CSc3nc4ccccc4[nH]3)cc(=O)[nH]2)nc2ccccc12	-5.7%
COc1ccc(OCC(=O)NNC(=S)NC(=O)c2ccc(Br)o2)cc1	-38.4%
CC(=O)Nc1ccc(S(=O)(=O)N(C)c2ccccc2)cc1	-12.7%
Cc1ccc2ncnc(Nc3cccc([N+](=O)[O-])c3)c2c1	13.8%
CCn1c(SCC(=O)Nc2nc(-c3ccc(C)cc3)cs2)nnc1-c1ccccc1	31%
Cc1ccc(S(=O)(=O)/N=C(\CN2CCCCC2)N2CCOCC2)cc1	10.8%
CCCc1cc(-c2n[nH]c(=S)n2-c2cccc(C)c2)cs1	-9.6%
O=C(/C=C/c1ccc([N+](=O)[O-])cc1)Nc1ncc([N+](=O)[O-])s1	54.9% (active)
Cc1ccccc1-n1c(C)cc(/C=N/Nc2ccc([N+](=O)[O-])cn2)c1C	-119%
Cc1cc(/C=c2/sc3nc4ccccc4n3c2=O)c(C)n1-c1ccccn1	74.4% (active)
O=C(NNC(=S)Nc1ccccc1C(F)(F)F)C1CC1	-0.9%
CCCSc1nc(SCC(=O)NCc2ccccc2)c2c3c(sc2n1)COC(C)(C)C3	-25.4%
COc1ccc(/C=C/c2c([N+](=O)[O-])c(=O)n(C)c(=O)n2C)cc1	-2.9%
O=C(O)COc1ccccc1C(Nc1cccnc1)c1cc(Cl)c2cccnc2c1O (centres undefined)	-3.2%
Oc1nc(Nc2ccccc2)sc1/C=C1\C=Nc2ccccc21	-13.5%
COc1ccc(OC)c(NC(=O)c2cc(-c3cc(Cl)ccc3O)n[nH]2)c1	61.4% (active)
Cn1c(=O)c2c(nc(N3CCN(c4ccc([N+](=O)[O-])cc4)CC3)n2C)n(C)c1=O	0.8%
O=C(O)CSCC(=O)N1CCc2c([nH]c3ccccc23)C1C(F)(F)F (centres undefined)	-8.5%
Cc1cccc(-n2cc(-c3ccccc3)c3c(NN4CCOCC4)ncnc32)c1	-8.1%
CCc1ccc(C2=NNC(=Nc3cccc(S(=O)(=O)N(C)C)c3)SC2)cc1	72.3% (active)
COc1ccc(C2C=C(Nc3ccccc3)C(=O)N2c2ccccc2)cc1OC (centres undefined)	4.9%

Compound	inhibition
O=C1C(=C2SCCCS2)CC/C1=C\c1ccc(F)cc1	76.9% (active)
FC(F)(F)Oc1ccc(NC(=S)Nc2ccccc2N2CCOCC2)cc1	4.5%
N#C/C(=C(/O)c1cc2ccccc2o1)c1nc2ccccc2s1	65.8% (active)
COC(=O)NC(=C(Cl)Cl)S(=O)(=O)c1ccccc1	74.9% (active)
CC(=O)Nc1cc2c(ccc3ccccc32)oc1=O	-21.7%
COc1cccc(C(=O)NCCNC(=O)c2ccc(C)nc2)c1	-6.6%
CSc1ccc(Cl)c(C(=O)OCC(=O)N(C)CCC#N)c1	-28.1%
CCOC(=O)Cn1nnnc1CN(Cc1ccc(OC)cc1)Cc1cc2cc(C)cc(C)c2[nH]c1=O	-21.1%
COc1ccc(-c2nnn(CC(=O)c3c[nH]c4ccccc34)n2)cc1OC	-7.9%
CSCCC(NC(=O)C1CCC(C)CC1)C(=O)N1CCN(c2ccccn2)CC1 (centres undefined)	4.8%
O=C(O)c1ccccc1C(=O)Nc1cccc([N+](=O)[O-])c1	-0.9%
COc1ccc2c(C)cc(SC3CCOC3=O)nc2c1 (centres undefined)	-1.1%
COc1cccc2cc(C(=O)OC3CCN(C)CC3)c(=O)oc12	-29.1%
O=C(c1ccco1)N1CCN(Cc2nnc(-c3cccc(Br)c3)o2)CC1	37.7%
O=C(Cc1cccs1)Nc1nc2c(ccc3ccccc32)s1	35.8% (active)
CN1C(=O)C2(C(C#N)=C(N)N(c3cc(Cl)cc(Cl)c3)C3=C2C(=O)CC(C)(C)C3)c2ccccc21 (centres undefined)	-0.6%
COCCn1c(=NC(=O)/C=C/c2ccccc2)sc2cc(NC(C)=O)ccc21	-16.2%
CN(C)CCNC(=O)c1c(CSc2ccccc2)noc1C(=O)NCc1ccccc1	-3.7%
Fc1ccccc1/C=N/NC(=S)Nc1ccc(Cl)cc1Cl	-13.3%
C=CCNC(=O)c1ccc2c(=O)n(CCCN3CCCC3=O)c(=S)[nH]c2c1	-17.5%
CC(=O)Nc1ccc(NC(=O)C2(C)CC2(Cl)Cl)cc1 (centres undefined)	-29.2%
COC(=O)CN1C(=S)N(Cc2ccccc2)C(=O)C1CC(=O)Nc1ccc(Br)cc1 (centres undefined)	28.8%
CC(Sc1nc(N)cc(=O)[nH]1)C(=O)NC1CCCCC1 (centres undefined)	-12%
CCOC(=O)c1ccccc1Nc1cn(C(C)=O)c2ccccc12	-3.8%

Compound	inhibition
CCc1nnc(NC(=O)c2nn(-c3ccccc3)nc2C)s1	-6.6%
Cc1ccc(/C=N/Nc2ccc3ccccc3n2)o1	25.7%
O=C1NC(=S)N/C1=C/c1cccnc1	16.2%
O=C(CSc1cn[nH]n1)Nc1ccccc1C(F)(F)F	-20.2%
COc1ccc(CNC(=O)CN(C(=O)CCC(=O)Nc2ccccn2)c2ccc3c(c2)OCO3)cc1	-19.9%
N#CCS(=O)(=O)c1ccccc1	-5.7%
N#Cc1ccc(-c2nc3cc(C#N)c(C#N)cc3nc2-c2ccccc2)cc1C#N	48.5% (active)
CN1CCN(CC(O)COCCOc2ccc(Br)cc2)CC1 (centres undefined)	-26%
CNC(=S)N/N=C/c1cc(C)ccc1C	-38.3%
O=C(NCc1nnc(SCC(=O)N2CCCc3ccccc32)o1)c1ccco1	-0.1%
CC(C)(Cc1ccc(O)cc1)NC(=O)c1ccccc1	43.7%
O=C(Cc1cccc2ccccc12)N/N=C1\CCCc2ccccc21	13%
O=[N+]([O-])c1cc(/C=N/O)ccc1Sc1ccccc1	8.1%
Nc1c(Cl)ncnc1N/N=C/c1ccc(O)cc1	-9%
CNC(=O)c1ccccc1S(=O)c1ccccc1COC(C)=O (centres undefined)	-5.2%
CC(=O)N1CCN(c2ccccc2NC(=O)c2ccc(C#N)cc2F)CC1	2.6%
CC1CCC(C(=O)NC(C(=O)N2CCN(c3ccccn3)CC2)C(C)C)CC1 (centres undefined)	68% (active)
O=C(NC(=S)Nc1ccccn1)c1ccccc1	-7.6%
CCOc1ccc(-c2c(C)sc3nc[nH]c(=O)c23)cc1	-20.6%
Cc1ccc(CS(=O)(=O)CCC(=O)NCCC(C)C)cc1	-16.6%
CC(C)N1CC(C(=O)Nc2ccc(Cl)c([N+](=O)[O-])c2)CC1=O (centres undefined)	-8.3%
CCCOC1CCCN(C(=O)CCCn2nnnc2CN2CCOCC2)C1 (centres undefined)	10.3%
